Reference: PubChem BioAssay (NCATS)
Inconclusive results are not listed. Active and inactive are the calls of the source. Calls come from the whole dose curve; as a rule, active = well fitted inhibition curve with a large enough effect; inconclusive = small, poorly fitted or top-dose-only effect; inactive = flat fitted curve, though single readings scatter.

Biological target: Calcium and integrin-binding protein 1 (Homo sapiens) (UniProt Q99828)
Experiment: Primary qHTS for Identification of Calcium Integrin Binding Protein 1 (CIB1) Competitor (AID 1508620); for activity change, negative = inhibition: top concentration of the series differs between compounds
Details: CIB1-GST / FITC-alphaIIb peptide fluorescence polarization; series mostly up to 114 µM; activity change, negative = inhibition: at the top concentration
Procedure, shortened: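 Fluorescence polarization competition: GST-tagged CIB1 (1 uM final) preincubated with compound 15 min at room temperature, then FITC-labelled alphaIIb peptide (100 nM final) added. After 15 min at room temperature, polarization read at Ex 480/Em 540.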
% is set by controls: 0 for no effect and ±100 for the full control effect; potency is the fitted concentration of half-maximal effect.

Chain of Calcium and integrin-binding protein 1 (Homo sapiens) (Q99828 whole entry, looked up): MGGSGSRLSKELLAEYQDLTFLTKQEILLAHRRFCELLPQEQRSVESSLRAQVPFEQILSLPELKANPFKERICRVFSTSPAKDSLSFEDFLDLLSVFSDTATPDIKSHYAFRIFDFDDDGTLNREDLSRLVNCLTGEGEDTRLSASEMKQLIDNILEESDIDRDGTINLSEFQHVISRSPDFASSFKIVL

SMILES | activity change, negative = inhibition | Potency
CCCCCN=C(N)N/N=C/c1c[nH]c2ccc(OC)cc12 | -13.9% (inactive) | 
CCN(CC)CCOc1ccc2c(c1)C(=O)c1cc(OCCN(CC)CC)ccc1-2 | 2.85% (inactive) | 
CCN1CCN(C(=O)N[C@@H](C(=O)N[C@@H]2C(=O)N3C(C(=O)O)=C(CSc4nnnn4C)CS[C@H]23)c2ccc(O)cc2)C(=O)C1=O | -13.7% (inactive) | 
O=C1C(CCS(=O)c2ccccc2)C(=O)N(c2ccccc2)N1c1ccccc1 (stereo unspecified) | -3.27% (inactive) | 
CNCCCCOc1ccccc1Cc1ccccc1 | 1.87% (inactive) | 
O=C1OC2(c3ccccc31)c1cc(Br)c(O)c(Br)c1Oc1c2cc(Br)c(O)c1Br | -38% (inactive) | 
CC[C@H](c1ccc(O)cc1)[C@@H](CC)c1ccc(O)cc1 | -1.2% (inactive) | 
Cc1c(-c2ccccc2)oc2c(C(=O)OCCN3CCCCC3)cccc2c1=O | 3.34% (inactive) | 
Cc1cn([C@H]2C[C@H](F)[C@@H](CO)O2)c(=O)[nH]c1=O | -5.02% (inactive) | 
CN1CCC[C@@H]1CCO[C@](C)(c1ccccc1)c1ccc(Cl)cc1 | 0.795% (inactive) | 
O=C(Nc1ncc([N+](=O)[O-])s1)c1cccs1 | -13.3% (inactive) | 
CC(=O)OCC(=O)[C@H]1CC[C@H]2[C@@H]3CCC4=CC(=O)CC[C@]4(C)[C@H]3CC[C@]12C | 5.69% (inactive) | 
Oc1ccc(Cl)cc1Cc1cc(Cl)ccc1O |  | 79.4 µM (active)
CCC(Cc1c(I)cc(I)c(N)c1I)C(=O)O (stereo unspecified) | -1.17% (inactive) | 
CCCCCCCCCCCCCC[N+](C)(C)Cc1ccccc1 | -1.53% (inactive) | 
CC1=C(C(=O)O)N2C(=O)[C@@H](NC(=O)[C@H](N)c3ccccc3)[C@H]2SC1 | -0.157% (inactive) | 

SMILES | activity change, negative = inhibition | Potency
CCCN(CCc1cccs1)[C@H]1CCc2c(O)cccc2C1 | 1.04% (inactive) | 
C#C[C@]1(OC(C)=O)CC[C@H]2[C@@H]3CCC4=C/C(=N/O)CC[C@@H]4[C@H]3CC[C@@]21CC | -1.24% (inactive) | 
NS(=O)(=O)c1cc2c(cc1Cl)NC(CC1CCCC1)NS2(=O)=O (stereo unspecified) | 3.64% (inactive) | 
CCCN(CCC)S(=O)(=O)c1ccc(C(=O)O)cc1 | 0.902% (inactive) | 
CCCCC(CC)COC(=O)/C=C/c1ccc(OC)cc1 (stereo unspecified) | 3.3% (inactive) | 
CCN(CC)CCNc1ccc(CO)c2sc3ccccc3c(=O)c12 | -16.8% (inactive) | 
NC(N)=NN=C(/C=C/c1ccc([N+](=O)[O-])o1)/C=C/c1ccc([N+](=O)[O-])o1 | -2.98% (inactive) | 
C[C@@H](O)[C@H]1C(=O)N2C(C(=O)O)=C([C@H]3CCCO3)S[C@H]12 | -1.91% (inactive) | 
O=C(O)CCNC(=O)c1ccccc1 | 3.85% (inactive) | 
CCN(CC)CCOc1ccccc1C(=O)CCc1ccccc1 | -0.283% (inactive) | 
CN1CCN(C2=Nc3cc(F)ccc3Cc3ccccc32)CC1 | -6.2% (inactive) | 
NC(=O)n1c(O)c(C(=O)c2cccs2)c2cc(Cl)ccc21 | -4.88% (inactive) | 
O=C1c2cccc3c2[C@H](CCC3)CN1[C@@H]1CN2CCC1CC2 | -2.48% (inactive) | 
CC(=O)O[C@]1(C(C)=O)CC[C@H]2[C@@H]3C=C(Cl)C4=CC(=O)CC[C@]4(C)[C@H]3CC[C@@]21C | 0.863% (inactive) | 
NCCNc1cccc2ccccc12 | -4.6% (inactive) | 
